The record followed here is PubChem BioAssay (Tox21).

A short description of test [1]: qHTS assay for small molecule agonists of the p53 signaling pathway (AID 651631; calls by dose curve; further: nearly all actives have a fitted effect of over 15% in size). A digest of the protocol:
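Read-out is beta-lactamase FRET fluorescence measured 2 h after substrate addition at room temperature, in HCT-116 cells with a p53 response element-driven reporter exposed to compounds for 16 h at 37 °C.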

Test [2] can be described thus: qHTS assay for small molecules that induce genotoxicity in human embryonic kidney cells expressing luciferase-tagged ATAD5 (AID 651632). Further: nearly all actives have a fitted effect of over 15% in size. Further: potency means the concentration at half of the fitted maximal effect. The method in brief:
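Increased luciferase signal from ATAD5-tagged reporter cells indicates DNA-damage-driven ATAD5 induction. HEK293T cells are treated for 16 hr at 37C before detection with Amplite.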
Background: In qHTS, concentration-response curves come from the screen itself.

The nature of test [3]: qHTS assay for small molecule agonists of the p53 signaling pathway - cell viability (AID 651633; calls by dose curve;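 further: p53RE-bla HCT reporter cells with a stable beta-lactamase p53 reporter; series mostly up to about 83 µM; nearly all actives have a fitted effect of over 30% in size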). The method in brief: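 p53RE-bla cells, seeded at 4,000 per well and rested 5 h at 37 C/5% CO2, received compounds in DMSO for 16 h at 37 C. CellTiter-Glo was then added, and luminescence was read after 30 min at room temperature to gauge cytotoxicity.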
The nature of test [4]: qHTS assay for small molecules that induce genotoxicity in human embryonic kidney cells expressing luciferase-tagged ATAD5 - cell viability (AID 651634; calls by dose curve; further: nearly all actives have a fitted effect of over 25% in size; further: potency means the concentration at half of the fitted maximal effect). A digest of the protocol: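 Cytotoxicity counterscreen in HEK293T cells bearing an ATAD5-luciferase reporter: live-cell protease activity measured by CellTiter-Fluor fluorescence after 15.5 hr compound exposure.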
Test [5] can be described thus: qHTS assay for small molecule disruptors of the mitochondrial membrane potential - cell viability (AID 720634; calls by dose curve;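 further: human HepG2 liver cancer cells; series mostly up to about 83 µM; nearly all actives have a fitted effect of over 20% in size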). A digest of the protocol:
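After overnight attachment at 37 C, HepG2 cells received compound or DMSO vehicle for 1 hr. Viability is then taken from ATP-driven luminescence following a 30 min room-temperature CellTiter-Glo step.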

Test [6] can be described thus: qHTS assay to test for compound auto fluorescence at 590 nm (red) in HepG2 cells (AID 720674). A digest of the protocol:
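Rose Bengal sodium served as the red fluorophore standard. HepG2 monolayers (overnight attachment, MEM with 10% FBS) were exposed to test compounds for 1 hr at 37 C and read at Ex 540/Em 590 nm.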

A short description of test [7]: qHTS assay to test for compound auto fluorescence at 535 nm (green) in HepG2 cells (AID 720675).
Test [8] in a line: qHTS assay to test for compound auto fluorescence at 590 nm (red) in HEK293 cells (AID 720679). A digest of the protocol:
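Autofluorescence equivalency to Rose Bengal sodium, 540/590nm, in HEK293 cells exposed overnight to 23 nL compound per well.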

The nature of test [9]: qHTS assay to test for compound auto fluorescence at 460 nm (blue) in HEK293 cells (AID 720678). A digest of the protocol: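 Auto fluorescence in the blue band was quantified as triamterene equivalency. HEK293 cells were seeded at 2,000/well, dosed after a 4-5 hr attachment, and kept overnight at 37C before the 405/460 nm reading.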
A short description of test [10]: qHTS assay for small molecule disruptors of the mitochondrial membrane potential (AID 720635). Further: potency means the concentration at half of the fitted maximal effect. A digest of the protocol: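 HepG2 cells (2,000/well) attached overnight at 37C, then took compound for 1 hr at 37C, 5% CO2. Mito-MPS dye was added for 30 min; fluorescence was read at 490/535 nm (monomers) and 540/590 nm (aggregates).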

The structures appear in SMILES notation. Unmarked numbers belong to inactive results. Results filed as inconclusive are left out. The source made the active and inactive calls. Unless noted, the call rests on the fitted dose curve; in most records, active means well fitted curve in the direction sought with a large enough effect in the repeat runs; inconclusive means weak or mixed curves; inactive means no such curve, though single readings can be large; an effect the other way counts as inactive or inconclusive.

Regarding `COC(=O)Cc1cccc2ccccc12`, the Potency result in test [1], in [2], in test [3], in test [4] and in test [5] was “inactive” in each case. In addition, the compound was called inactive in test [6], in test [7] and in test [8].

As to `C[Si](C)(C)O[Si](C)(C)O[Si](C)(C)C`, the Potency result in test [1], in test [2], in test [3], in test [4] and in test [5] was “inactive” each time. For the same compound, the compound was called inactive in test [6], in [7] and in [8].

For `COc1cc(C)c(Cc2cnc(N)nc2N)cc1OC`, the Potency result in test [1], in test [2], in test [3], in [4], in [5] and in [9] was “inactive” throughout. Also, the outcome in [6], in [7] and in [8] was inactive.

Take `FC1(F)C(F)(F)C(F)(F)C2(F)C(F)(C1(F)F)C(F)(F)C(F)(F)C1(F)C(F)(F)C(F)(F)C(F)(F)C(F)(F)C12F` (configuration not stated): the Potency result in [1], in test [2], in test [3], in test [4], in test [5] and in test [9] was “inactive” in each case. The result in test [6], in test [7] and in [8] was inactive.

As to `CC(C)(O)C(=O)O`, the Potency entry in test [1], in test [2], in [3], in test [4], in test [5] and in [9] was “inactive” each time. Further, the compound was called inactive in [6], in test [7] and in test [8].

Consider `CCCCCCCCCCCCCCCCC(=O)O`, for which the Potency result in test [1], in [2], in test [3], in test [4], in test [5] and in test [9] was “inactive” each time. Besides, the compound was called inactive in [6], in test [7] and in [8].

Turning to `O=C(c1ccc(Cl)cc1)c1ccc(Cl)cc1`, the Potency result in test [1], in test [2], in test [3], in test [4], in test [5] and in test [9] was “inactive” each time. Moreover, the call in test [6] and in [8] was inactive.

`CS(C)=O`: the Potency result in [1], in [2], in [3], in test [4], in test [5] and in test [9] was “inactive” each time. In addition, the call in test [6], in test [7] and in test [8] was inactive.

Regarding `CCCCCCCCCCCCSC#N`, the Potency result in test [1], in [2], in test [3], in test [4] and in test [5] was “inactive” throughout. The outcome in test [6], in test [7] and in test [8] was inactive.

As to `CCCCOc1ccc(N)cc1`, the Potency entry in test [1], in test [2], in test [3], in test [4], in [5] and in test [9] was “inactive” in each case. In addition, the result in test [6], in test [7] and in test [8] was inactive.

Regarding `CCn1nc(Cc2ccccc2)cc1C1CCN(C[C@H]2C[C@H](N(C)[C@@H](C(=O)O)C(C)C)C[C@@H]2c2cccc(F)c2)CC1`, the Potency entry in [1], in test [2], in test [3], in test [4], in test [5] and in [9] was “inactive” throughout. Besides, the compound was classed as inactive in [6], in [7] and in test [8].

For `Nc1ccc(F)cc1F`, the Potency entry in test [1], in test [2], in [3], in test [4], in test [10] and in test [9] was “inactive” in each case. Further, the call in [6], in [7] and in test [8] was inactive.

Consider `O=C(O)c1ccc2cc(O)ccc2c1`, for which the Potency entry in [1], in test [2], in test [3], in test [4], in [5] and in test [9] was “inactive” in each case. The compound was called inactive in test [6], in test [7] and in test [8].

As for `c1ccc(CCNc2nc(-c3ccccc3)cs2)cc1`, the Potency entry in test [1], in test [3], in test [4] and in [9] was “inactive” in each case. Also, the Potency in test [2] is 3.35 µM (active); in [10] it was 10.6 µM (active). The compound was classed as inactive in test [6], in [7] and in test [8].

Consider `COc1cccc([C@H](O)C2CCN(CCc3ccc(F)cc3)CC2)c1OC`, for which the Potency entry in test [1], in test [2], in test [3], in test [4], in [5] and in [9] was “inactive” each time. In addition, the compound was called inactive in test [6] and in test [8].

As to `O=C(OCCOCCOCCOC(=O)c1ccccc1)c1ccccc1`, the Potency result in [1], in [2], in test [3], in test [4], in test [5] and in test [9] was “inactive” throughout. Besides, the compound was classed as inactive in [6], in test [7] and in test [8].

As to `Cc1cc(SC2=C(O)C[C@@](CCc3ccc(N)cc3)(C(C)C)OC2=O)c(C(C)(C)C)cc1CO`, the Potency entry in test [1], in test [2], in test [3], in [4], in [5] and in test [9] was “inactive” each time. For the same compound, the result in test [6], in test [7] and in test [8] was inactive.

On to `Cc1cc(N)n(-c2ccccc2)n1`, for which the Potency entry in [1], in test [2], in [3], in [4], in [5] and in [9] was “inactive” each time. The call in test [6], in test [7] and in test [8] was inactive.

On to `O=C1c2ccccc2C(=O)C1c1ccc2cc(S(=O)(=O)O)cc(S(=O)(=O)O)c2n1`, for which the Potency result in [1], in test [2], in test [3] and in test [5] was “inactive” in each case. Besides, the Potency in test [4] is 52.5 µM (active). The result in test [6], in test [7] and in [8] was inactive.

Consider `Cc1nc(C)c(C)nc1C`, for which the Potency result in test [1], in [2], in test [3], in [4], in [5] and in [9] was “inactive” in each case. For the same compound, the outcome in test [6], in [7] and in test [8] was inactive.

In the case of `CCCCCCC/C=C/C=O`, the Potency result in test [1], in test [2], in test [3], in [4], in test [5] and in [9] was “inactive” in each case. For the same compound, the compound was classed as inactive in test [6], in [7] and in test [8].

On to `O=C(O)COCC(=O)O`, for which the Potency entry in test [1], in [2], in [3], in test [4], in test [5] and in test [9] was “inactive” throughout. In addition, the compound was classed as inactive in [6] and in test [8].

`CCCCCCCCS`: the Potency entry in test [1], in test [2], in [3], in [4], in test [10] and in test [9] was “inactive” throughout. Further, the compound was called inactive in test [6], in test [7] and in [8].

As for `O=P(c1ccccc1)(c1ccccc1)c1ccccc1`, the Potency result in test [1], in [2], in test [3], in test [4], in test [5] and in test [9] was “inactive” throughout. The compound was called inactive in [6], in test [7] and in test [8].

With `CC(C)=CCCC(C)C=O` (configuration not stated), the Potency result in test [1], in [2], in [3], in test [4] and in test [5] was “inactive” each time. The compound was classed as inactive in test [6], in test [7] and in test [8].

For `O=S(=O)(O)c1cc(Cl)c(Cl)cc1Cl`, the Potency entry in test [1], in [2], in [3], in [5] and in test [9] was “inactive” throughout. Also, the compound was called inactive in [6], in test [7] and in test [8].

For the compound `O=C(O)c1cccc(C(=O)O)c1C(=O)O`, the Potency entry in [1], in [2], in test [3] and in test [4] was “inactive” each time. The result in [6], in test [7] and in test [8] was inactive.
